Bioassay records: PubChem, National Center for Advancing Translational Sciences (NCATS)
JMJD2A Tudor = JMJD2A Tudor domain (human) inhibition; AlphaScreen JMJD2A-Tudor / H3K4me3 peptide binding; 4.4% of 390,000 active; Potency, µM (titrated, usually from 114 µM), actives largely listed as inhibitors; O75164; note: nearly all actives have a fitted effect of over 50% in size
HP1b chromo inh = HP1-beta chromodomain-methylated histone interaction inhibition. P83916. Potency, µM (titrated, usually from 114 µM), actives largely listed as inhibitors. AlphaScreen HP1-beta / biotin-H3K9me3 peptide binding. 0.56% of 390,000 active; note: nearly all actives have a fitted effect of over 70% in size
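AlphaScreen: HP1-beta (50 nM) preformed 30 min with biotin-H3(1-18)K9me3 peptide (50 nM) in PBS pH 7.4, 0.01% Tween-20. Compound added for 30 min at RT, then streptavidin donor/nickel chelate acceptor beads (10 ug/mL) for 30 min.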
BAZ2B block = inhibitors of human BAZ2B bromodomain. AlphaScreen BAZ2B-H3K14Ac peptide displacement. Potency, µM (top dose mostly 114 µM), actives largely listed as inhibitors. 4.4% of 360,000 active. AID 504333; note: nearly all actives have a fitted effect of over 60% in size
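BAZ2B 50 nM plus b-H3(5-23)K14Ac 50 nM, PBS pH 7.4/0.01% Tween-20, 30 min RT; compound added (max 110 uM), 30 min RT; streptavidin donor/Ni-chelate acceptor beads 10 ug/mL final, 20 min dark; AlphaScreen read.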
GLS inh = glutaminase GLS (human) inhibition; GLS enzymatic activity, qHTS titration; Potency, µM (highest dose often 45.5 µM), usual class: inhibitors; 0.21% of 410,000 active
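Assay buffer: 45 mM KH2PO4 pH 8.2, 0.02% Tween-20. hKGA acts on L-glutamine (1 mM solution added); product glutamate is reported by an oxidase/peroxidase Amplex Red coupling, with fluorescence taken at baseline and 30 min.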
G9a inh = G9a (human) methyltransferase inhibition; Q96KQ7; 8.8% of 350,000 active; G9a H3K9 monomethylation, AlphaScreen, 2 h; Potency, µM (highest dose often 102 µM), most hits filed as inhibitors; note: nearly all actives have a fitted effect of over 75% in size
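Step 1: enzyme (final 20 nM) with compound, 15 min RT. Step 2: substrate peptide 500 nM and SAM 20 uM, 2 h RT. Step 3: anti-H3K9me1 antibody and AlphaScreen beads, 10 min, then plate read.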
Numbers stand for hits; . = inactive; ? = inconclusive; / = no result given; ! = a repeat was not active; [ ] = another dose, or the depositor's remark. Rows were chosen to be rich in hits. Some 10% of all compounds tested hit in one or more screens of this group. Calls come from the whole dose curve; as a rule, active = well fitted curve in the direction sought with a large enough effect; inconclusive = small, poorly fitted or top-dose-only effect, or another doubt; inactive = no such curve, though single readings can be large; an effect the other way counts as inactive or inconclusive.

SMILES	JMJD2A Tudor	HP1b chromo inh	BAZ2B block	GLS inh	G9a inh
N/C(=N\OC(=O)Nc1ccccc1)c1ncc([N+](=O)[O-])s1	.	.	.	.	.
CCN(C(=O)CSc1nnc(NCCOC)s1)c1c(N)n(Cc2ccccc2)c(=O)[nH]c1=O	.	.	/	.	/
COc1cc(/C=C(/C#N)c2nc3ccccc3[nH]2)ccc1OCC(=O)Nc1ccccc1C(C)C	.	.	50µM	.	.[0.501 µM]
CC1CCCCC1NC(=O)COC(=O)c1ccc2c(c1Cl)C(=O)c1ccccc1C2=O (configuration not stated)	?	.	?	.	.
COc1ccc(/C=C/c2nc(-c3ccccc3O)n[nH]2)cc1OC	.	.	.	.	.
NS(=O)(=O)Nc1c(Br)cc(Br)c2cccnc12	?	.	/	/	/
COc1ccc(C(=O)NCC(=O)OCC(=O)c2ccc3ccccc3c2)cc1	.	.	/	/	/
Cc1ccc(NC(=O)C2CCC(CNS(=O)(=O)c3csc(C(N)=O)c3)CC2)cc1Cl (configuration not stated)	.	.	.	.	.
CC1=CSC2=NC(=O)/C(=C\c3cccn3-c3ccc([N+](=O)[O-])cc3)C(=N)N12	?	.	.	.	.
CC1(C(=O)Nc2ccc(F)cc2F)CCN1C(=O)CCC1CCCC1 (configuration not stated)	/	/	/	.	/
O=C(NC(=S)Nc1ccc(Cc2ccncc2)cc1)c1ccccc1F	.	.	.	.	79.4µM
CCn1c(=O)c(C(=O)NCCN2CCCCC2)c(O)c2ccccc21	.	.	?	.	56.2µM
CCN(CC)S(=O)(=O)c1ccc(/C=C/C(=O)OCC(=O)NCc2ccco2)cc1	32µM	?	/	.	/
O=S(=O)(c1cccs1)N1CCC2(CC1)OCCN2S(=O)(=O)c1ccccc1	.	.	.	.	.[0.501 µM]
CCc1cccc2sc(N3CCN(C(=O)c4ccc([N+](=O)[O-])o4)CC3)nc12	22µM	?	?	.	32µM
CCCCC1CCc2[nH]nc(C(=O)O)c2C1 (configuration not stated)	.	.	?	.	.[2.33 µM]
O=C(CSc1nc(-c2ccccc2)nc2ccc(F)cc12)Nc1ccc(C(=O)O)cc1	35µM	.	50µM	.	45µM
Cc1csc(=O)n1CCC(=O)OCC(=O)Nc1ncc(Cl)cc1Cl	.	.	?	.	45µM
CC(=O)c1cccc(NC(=O)CN2C(=O)c3cccnc3Sc3ccccc32)c1	.	.	.	.	.
Cc1ccc(-n2c(Cc3cccs3)nnc2SCC(=O)Nc2ccc(S(N)(=O)=O)cc2)cc1	.	.	.	.	45µM
COc1ccccc1C(=O)Nc1ccc(S(=O)(=O)Nc2nccs2)cc1	.	.	.	.	?
c1ccc(-c2nnc(SCc3ccncc3)o2)cc1	/	/	/	.	/
CCOC(=O)c1c2c(n(Cc3ccccc3)c1C)C(=O)C(=O)c1ccccc1-2	7.08µM	25.1µM	/	.	/
CCOC(=O)C1CCN(C(=O)c2c(C)oc3c2C(=O)c2ccccc2C3=O)CC1	.	.	.	.	50µM
CCC(=O)Nc1ccc2nc(SCCOc3ccc(C)cc3OC)sc2c1	.	.	.	.	.
SMILES	JMJD2A Tudor	HP1b chromo inh	BAZ2B block	GLS inh	G9a inh
O=C(NCCCCNC(=O)c1ccc(F)cc1)c1ccc(F)cc1	.	.	.	.	.
CCOCc1cc(CN2CCN(c3ccccc3OC)CC2)c(O)c2ncccc12	22µM	.	5.6µM	.	.
COCCN(C(=O)CSc1nnc(Nc2ccccc2F)s1)c1c(N)n(Cc2ccccc2)c(=O)[nH]c1=O	.	.	.	.	14µM
CC(=O)c1ccc(NC(=O)CNc2cc(S(=O)(=O)N3CCOCC3)ccc2N2CCCC2)cc1	?	.	.	.	35µM
CN1Cc2c(N)cccc2[C@H](c2ccccc2)C1	/	/	/	/	.[21.5 µM]
O=C(CCN1C(=O)/C(=C/c2cccs2)SC1=S)Nc1cccc(C(=O)O)c1	.	.	50µM	.	50µM
OCC1OC(n2cnc3c(=S)nc[nH]c32)CC1O (configuration not stated)	2.8µM	?	/	.	/
CC(=O)C1=C(O)C(=O)N(c2ccc(F)cc2)C1c1ccc(C)cc1 (configuration not stated)	.	.	.	.	.[0.501 µM]
CCOC(=O)c1cccc(NC(=O)c2cnc3sc(N4CCOCC4)nn3c2=O)c1	.	.	.	.	.
O=C(Nc1ccccc1C(=O)NC(Cc1c[nH]c2ccccc12)C(=O)O)c1ccco1 (configuration not stated)	.	.	.	.	.
O=C(Nc1nnc(S(=O)(=O)N2CCCCCC2)s1)c1ccccc1F	39.8µM!	.	10µM!	.	11.2µM!
CCOC(=O)C1(Cc2cccc(OC)c2)CCN(C2CCOCC2)CC1	.	.	50µM	.	50µM
Cc1cc(-c2ccccc2)nc(N/N=C/c2ccc(N(C)C)cc2)n1	35µM	?	/	.	/
O=C(CN1C(=O)/C(=C/c2cccc(Br)c2)SC1=S)N1CCCC1	.	.	.	.	.
Cc1nc2nc(NCc3ccc(Br)cc3)[nH]n2c(=O)c1Cc1ccccc1	.	.	.	.	?
COc1ccc(CN2CCN(c3ncnc4scc(-c5ccc(F)cc5)c34)CC2)cc1	?	?	?	.	.[2.33 µM]
Cc1c(NC(=S)NC(=O)c2cccc([N+](=O)[O-])c2)c(=O)n(-c2ccccc2)n1C	.	.	.	.	45µM
Oc1c(N=Nc2ccc(F)cc2)ccc2ccccc12	2.5µM	3.2µM	1.4µM	.	2.5µM
COc1cc(/C=N/N=C/c2cc(OC)c(O)c(OC)c2)cc(OC)c1O	.	.	.	.	.
COc1cc(C=C2C(=O)c3ccccc3C2=O)ccc1O	?	.	?	.	.
Cc1ccc2c(=O)n3c(nc2c1)C(C)NC(=O)c1cccnc1-3 (configuration not stated)	/	/	/	.	/
CCCN1CCN(c2ncc3c(n2)CCN(Cc2ccc(OC)c(OC)c2OC)C3)CC1	.	.	.	.	.[12.7 µM]
COc1cccc(C(=O)NCC(=O)N2CCN(c3ccc(C(F)(F)F)cn3)CC2)c1	.	.	.	.	.
CC(=C/c1ccccc1)/C=N/n1c(C)n[nH]c1=S	31.6µM	.	.	.	/
CCC(c1nnnn1CCOC)N1CCN(C(=O)c2ccco2)CC1 (configuration not stated)	?	.	50.1µM	.	/
SMILES	JMJD2A Tudor	HP1b chromo inh	BAZ2B block	GLS inh	G9a inh
O=C(N/N=C/c1ccncc1)c1cccc(N/N=C/c2ccncc2)c1	?	.	.	.	?
COc1ccccc1NCC(=O)c1ccc(C)c(C)c1	?	.	?	.	.[0.501 µM]
CCOc1cc(/C=C2\C(=O)ON=C2c2ccccc2)cc(Br)c1O	25µM	?	28µM	8.9µM	25µM
COc1ccc(NS(=O)(=O)c2coc(C(N)=O)c2)cc1Cl	.	.	.	.	.
CCOC(=O)c1ccc(NS(=O)(=O)c2c(C)n[nH]c2C)cc1	.	.	.	.	.[12.7 µM]
COc1cc(/C=N/NC(=O)C(C)Nc2n[nH]c(=O)[nH]c2=O)cc(OC)c1O (configuration not stated)	.	.	.	.	35µM
O=C(CSc1nc2ccc(Cl)cc2[nH]1)NCCc1ccccc1	.	.	.	.	79µM
Cn1c(SCc2c(F)cccc2Cl)nc2c(c1=O)SCC2	?	.	28.2µM	.	.
Cc1ccc2c(c1)C1(C=CC(=O)C=C1)CC(=O)N2C	.	.	/	/	/
COc1ccc(CCN2C(=O)CC(NNc3ccc([N+](=O)[O-])cc3)C2=O)cc1OC (configuration not stated)	.	.	.	.	14.1µM
